# The list is not random: actives were taken first. Their share in the collection is about 2.2%.
# IEC-6 cytotox = kills IEC-6 intestinal cells in KLF5 counter-screen | inhibition, % at 5 µM | IEC-6 cytotoxicity, luminescence viability | 290,000 tested, 0.78% active; in the data active means inhibition above about 22%;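 further: 0% = plate median of test compound wells and 100% = cytotoxic reference compound wells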
# KLF5 inh = kruppel-like factor 5 inhibition; DLD-1 KLF5 promoter-luciferase reporter, luminescence; 290,000 tested, 0.23% active; inhibition, % at 5 µM; AID 1700;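 active means inhibition above a per-plate limit of that plate's mean compound inhibition plus 3 SD, cut at about 60% in these data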;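 further: 0% = DMSO wells and 100% = LY294002 at 200 µM; higher means less KLF5 promoter-driven luciferase light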
# Ba/F3 V617F tox = reduce viability of Ba/F3 cells dependent on JAK2V617F; Ba/F3 EpoR-JAK2V617F viability, ATP luminescence; inhibition, % at 5.6 µM; 220,000 tested, 1.1% active; AID 1446;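 active means inhibition above the campaign mean plus 3 SD over all tested compounds, cut at about 24% in these data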;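 further: cytokine-independent growth of Ba/F3 cells driven by EpoR plus mutant JAK2; 0% = DMSO-treated cells and 100% = JAK inhibitor I control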
# BaF3 tox = counter-screen for JAK2V617F inhibitors: parental Ba/F3 viability inhibitors. AID 1486. inhibition, % at 5.6 µM. 220,000 tested, 1.1% active. CellTiter-Glo ATP luminescence;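 active means inhibition above a per-campaign cutoff, the mean inhibition of all tested compounds plus 3 SD, cut at about 27% in these data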;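 further: 0% = DMSO wells and 100% = JAK Inhibitor I control wells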
# aSyn UTR inh = 5' untranslated region of α-synuclein, MLPCN primary screen. inhibition, % (tested at 7.5 µM). 300,000 tested, 0.82% active. alpha-synuclein 5'UTR reporter, inhibitor activity; in the data active means inhibition above about 60%; inconclusive means no clear call, values can overlap the other calls;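 further: H4 neuroglioblastoma cells stably carrying SNCA 5'UTR luciferase fusion; 0% = DMSO wells and 100% = positive control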
# APP 5UTR inh = APP translation inhibition; SH-SY5Y APP 5'UTR-luciferase reporter, luminescence; inhibition, % at 2 µM; 190,000 tested, 0.82% active;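 active means inhibition above a set limit, derived from the sample mean plus 3 SD, cut at about 45% in these data; inconclusive means one replicate passes the limit while the other fails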
# Active calls of the source: *; ? = inconclusive; · = not tested or not shown.
SMILES,IEC-6 cytotox,KLF5 inh,Ba/F3 V617F tox,BaF3 tox,aSyn UTR inh,APP 5UTR inh
COc1cccc(CNCc2ccc(OC)cc2OC)c1,0,-11,·,·,4,·
COc1cc([C@@H]2c3cc4c(cc3[C@@H](O)[C@@H](CO)[C@@H]2CO)OCO4)cc(OC)c1O[Si](C)(C)C(C)(C)C,·,·,·,·,44,·
O=C(CN1CCN(C(=O)C2CCCO2)CC1)Nc1ccc(F)cc1 (configuration not stated),-13,-24,·,·,-1,·
Cc1c(C(=O)O)[nH]c2c1C(=O)CC(c1ccccc1)C2 (configuration not stated),3,-1,-2,2,-13,-10
N=c1ccn(Cc2ccccc2Cl)cc1,5,-15,81*,65*,3,24
CCOC(=O)c1ccccc1Nc1cn(C(C)=O)c2ccccc12,1,3,1,6,26,-6
Cc1nc(-c2ccccc2)cc(N2CCCC2)n1,8,4,-1,0,-35,-1
COc1ccc(/C=C2\SC(=S)N(CCCC(=O)N3CCCCC3CCO)C2=O)cc1 (configuration not stated),-3,-3,·,·,68*,·
O=C(Nc1nnc(-c2ccc3c(c2)CCCC3)o1)c1c(F)cccc1F,1,-8,-3,61*,-5,-7
Cc1ccccc1NC(=S)N(CCCN1CCCCC1)Cc1ccco1,-3,13,0,5,13,5
CCN(CC)C(=S)Nc1ccc(Cl)c(Cl)c1,3,-14,18,32*,-12,16
O=C(NC(=S)NC1CCCCC1)c1ccc(F)cc1,-1,-107,·,·,-162,·
C=CC[n+]1c(-c2ccc(Cl)cc2Cl)csc1Nc1ccc(NC(C)=O)cc1,6,11,2,3,94*,16
CC[C@@H](C)[C@H](CNC)NC[C@@H](Cc1cccc2ccccc12)NCCc1cccc(C(F)(F)F)c1,-6,-14,·,·,125*,·
Cc1cc(OCC(=O)NCCCN2CCOCC2)c2c(C)cc(=O)oc2c1,-8,-14,·,·,-6,·
COc1ccc(-c2noc(CCC(=O)NC3CCCCCC3)n2)cc1,4,-15,·,·,-15,·
Cc1c(C(=O)c2ccccc2C(=O)O)sc2ccccc12,1,11,·,·,1,·
CCOC(=O)C1=C(c2ccccc2)ON(C)C1c1ccccc1 (configuration not stated),-1,2,26*,39*,2,2
CC(Sc1nc(N)cc(=O)[nH]1)C(=O)Nc1nc2c(s1)CCCC2 (configuration not stated),0,-37,·,·,11,·
CC(=O)C1=NN(c2ccccc2)C(c2ccc3c(c2)OCO3)N1c1ccccc1 (configuration not stated),-1,-43,21,46*,-11,-26
CCCCn1c(N)c(N(CCOC)C(=O)c2ccc(F)c(S(=O)(=O)N3CCOCC3)c2)c(=O)[nH]c1=O,·,·,·,·,-12,·
CC1=CC(C)(C)[N+](C)(C)c2ccc(C)cc21,0,-18,29*,42*,2,3
CCOc1ccc(-n2c(C)cc(C(=O)CCl)c2C)cc1,-1,-18,0,0,111*,27
Cc1c(C#N)c(NC(=O)CCl)n(Cc2ccc(F)cc2)c1C,6,11,16,-1,-25,-12
O=C(NCc1ccco1)C1CCN(C(=O)c2ccc([N+](=O)[O-])cc2)CC1,-3,10,·,·,-4,·
SMILES,IEC-6 cytotox,KLF5 inh,Ba/F3 V617F tox,BaF3 tox,aSyn UTR inh,APP 5UTR inh
COc1ccc(NC2CCCN(C(=O)CCc3cccc(Cl)c3)C2)cc1 (configuration not stated),1,-14,·,·,-12,·
COc1ccc(C(=O)Nn2c(SCC(=O)NCc3ccccc3)nc3ccccc3c2=O)cc1,4,-31,6,9,77*,-66
O=C(c1c[nH]c(C(=O)N2CCN(c3ccccc3F)CC2)c1)c1cccc(Cl)c1Cl,-4,-17,1,12,43,57*
FC(F)(F)c1ccccc1NC(=S)NN=C1CCCCCC1,7,-14,-2,0,-18,93*
Cc1ccc(/C=C/c2nc3ccccc3c(=O)[nH]2)cc1,14,-80,5,2,68*,·
Cc1ccc2[nH]c3c(c2c1)CN(C(=O)CN1c2ccc(F)cc2CCC1C)CC3 (configuration not stated),2,-12,1,95*,22,0
Cc1ccc(Nc2nc(-c3sc(N)nc3C)cs2)cc1,-1,-77,·,·,-134,·
O=C(Nc1cccc(C(=O)O)c1)/C(=C\c1ccc2c(c1)OCO2)NC(=O)c1ccccc1Cl,-6,0,·,·,14,·
O=C(c1cc(C2CC2)nc2ccc(Br)cc12)N1N=C(C(F)F)CC1(O)C(F)F (configuration not stated),-1,-30,0,2,-6,8
CCOC(=O)N1CCN(c2c(NCc3ccc(Cl)cc3)c(=O)c2=O)CC1,19,40,35*,69*,15,36
CCC(=O)Nc1nc2ccccc2n1CCN1CCOCC1,-2,-29,-3,1,-31,-20
Cc1ccc(N2CC(C(=O)Nc3ccc(S(=O)(=O)NCC4CCCO4)cc3)CC2=O)cc1C (configuration not stated),2,-17,·,·,13,·
Cc1cccc2sc(NNC(=O)c3ccc(S(=O)(=O)N4CCCC(C)C4)cc3)nc12 (configuration not stated),0,19,-2,8,78*,35
COc1ccc(-n2c(-c3ccc(Br)cc3)c[n+]3c2CCc2ccccc2-3)cc1,15,-8,88*,78*,-91,-2
CC1=C(C(=O)Nc2cccc(C(=O)NC3CCCCC3C)c2)SCCO1 (configuration not stated),6,-17,·,·,8,·
Cc1ccc(NC(=O)C(OC(=O)c2cnc(C)cn2)c2ccccc2)c([N+](=O)[O-])c1 (configuration not stated),9,-20,·,·,-10,·
COc1ccc(/C=C/C(=O)Nc2ccccc2C(=O)O)cc1,3,-41,-1,8,83*,-152
O=C(NCc1ccccc1)C(=O)Nc1cccc(C(=O)O)c1,12,-90,5,-1,74*,·
COc1ccc(S(=O)(=O)Nc2c(C(=O)O)[nH]c3ccc(OC)cc23)cc1,1,-17,·,·,-1,·
NC(=O)c1nsc(C(=O)N(CC(=O)NC2CCCCC2)Cc2ccc(F)cc2)c1N,-1,-20,·,·,-35,·
O=C(N/N=C(\Cc1ncc[nH]1)c1ccccc1)c1ccncc1,-6,-40,4,9,16,44
Cc1ccc(N/C(N)=N/c2nc(CSc3nnc(C)s3)cc(=O)[nH]2)c(C)c1,9,-29,-1,4,83*,93*
CC1=CC(C)(C)Nc2ccc(OC(=O)c3cccnc3)cc21,9,-12,41*,90*,15,32
COC(CNC(=O)c1ccc2c(c1)nc(C)n2-c1cccc(C)c1)OC,-3,-10,·,·,2,·
CC(=O)Nc1nc2ccccc2n1Cc1ccccc1C,11,0,1,0,67*,-2
CCCCn1c(=N)n(CC(O)COc2cccc(C)c2)c2ccccc21 (configuration not stated),7,13,17,40*,0,-5
COc1ccccc1CNC(=O)c1cc(C(C)=O)c[nH]1,4,-8,·,·,16,·

# Screening data (PubChem BioAssay)
